Reference: PubChem BioAssay (EPA / NIEHS)
Values joined by “and” are separate entries in the source; they are usually repeats but may differ in a detail not shown here. Equal entries are not always repeated. Results filed as inconclusive are left out. Active and inactive are the calls of the source. How the source made its calls, unless noted: active means hit-call score of the fitted dose curve at least 0.9, where 1 is the maximum; inactive means score below 0.9.

Columns and labels:
[1] = Tanguay_ZF_120hpf_TR_legacy: (Legacy) Oregon State University Tanguay Lab 120 Hour Post-fertilization zebrafish Assay for Touch Response (AID 2283667; active means hit-call score of the fitted dose curve at least 0.9, where 1 is the maximum)
In short: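 Tropical 5D wild-type zebrafish embryos were exposed statically in sealed, foil-covered plates at 28C until 120 hpf, with 0.64% (vol/vol) final DMSO. Touch response was scored as present or absent; embryos that died were not scored.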

[2] = read-out: Cytochrome P450 (CYP24A1_1), CYP24A1 (gene 1591); assay: LTEA_HepaRG_CYP24A1_1: Life Technologies and Expression Analysis (LTEA) Assay for Cytochrome P450 (CYP24A1_1) using HepaRG (AID 2283671); details: mRNA level, 48 h; actives raise or lower the signal
In short: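 HepaRG, 48 h exposure, 8-pt half-log series from 100 uM in 0.5% DMSO, duplicates. Readout: TaqMan qRT-PCR of CYP24A1 mRNA, housekeeping-normalized (ACTB/GAPDH/POLR2A). Bidirectional curve fit vs DMSO baseline.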

[3] = CCTE_Padilla_ZF_144hpf_TERATOSCORE: (Legacy) CCTE's 144 Hour Post-fertilization zebrafish Assay Teratoscore, Padilla Lab (AID 2283679);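 on AC50: zebrafish embryos with chorions exposed by immersion from 6-8 hpf to 5 dpf with daily renewal; teratogenicity score from eye scoring of death hatching and malformations at 144 hpf; higher score means more developmental defects relative to DMSO baseline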
In short: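 Larvae scored by eye at 144 hpf for death, hatching and malformations after a day in clean Hanks'. Before that, daily-renewed exposure at 80 uM (0.4% DMSO, 26C) from roughly 6-8 hpf through 5 dpf, 4 embryos per chemical.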

[4] = STM_H9_OrnithineISnorm_perc: Stemina devTOX quickPredict H9 human embryonic stem cell (hESC)-based Assay for Ornithine (ORN) Metabolite Biomarker, Normalized (AID 2283712);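 further: ornithine released into spent medium during last day measured by mass spectrometry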
In short: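 H9 human embryonic stem cells kept pluripotent receive test chemical over 72 h, refreshed daily by media exchange. Media from the closing 24 h is deproteinized and analysed by UPLC-HRMS on an amide column; ornithine signal is scaled to labelled standard and vehicle.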

[5] = STM_H9_CystineISnorm_perc: Stemina devTOX quickPredict H9 human embryonic stem cell (hESC)-based Assay for Cystine (CYSS) Metabolite Biomarker, Normalized (AID 2283713)
In short: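 H9 hESC, pluripotent; compound 72h, re-dosed q24h with medium change. Last-24h medium → 40% acetonitrile deproteinization → UPLC-HRMS. CYSS area / C13-CYSS standard, then % of 0.1% DMSO median.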

[6] = STM_H9_OrnCyssISnorm_ratio: Stemina devTOX quickPredict H9 human embryonic stem cell (hESC)-based Assay for Ornithine (ORN):Cystine (CYSS) Ratio (AID 2283714; active means hit-call score of the fitted dose curve at least 0.9, where 1 is the maximum)
In short: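 Undifferentiated H9 hESCs were exposed to compound for 72h with media and chemical replaced every 24h. Final 24-h conditioned media were deproteinized and analysed by UPLC-HRMS. ORN and CYSS peak areas were normalized to C13 internal standards and the ratio taken versus 0.1% DMSO.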

[7] = CEETOX_H295R_MTT_cell_viability: Viability Assessment in the CeeTox HT-H295R MTT Assay (AID 2283718)
In short: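 H295R cells prestimulated 48 h with 10 uM forskolin, then exposed 48 h to test chemical (0.1% DMSO final). Viability by MTT (0.5 mg/ml, 4 h, 37 C), absorbance 570/650 nm; percent change versus DMSO, bidirectional fit.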

[8] = Tanguay_ZF_120hpf_ActivityScore_legacy: (Legacy) Oregon State University Tanguay Lab 120 Hour Post-fertilization zebrafish Assay Score for Activity (AID 2283742; active means hit-call score of the fitted dose curve at least 0.9, where 1 is the maximum;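 on AC50: static exposure from 6 hpf until 120 hpf at 28 °C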)
In short: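 Tropical 5D wild-type zebrafish embryos, dechorionated with pronase at 4 hpf, were exposed singly from 6 hpf to 120 hpf statically at 28C in 0.64% DMSO. Malformations and mortality were scored as binary by brightfield, with the activity score combining 18 morphology components.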

[9] = ArunA_CellTiter_hNC: Viability Assessment in the ArunA Biomedical's Oris Neural Crest (hNC) Cell Migration Assay (AID 2283752; active means hit-call score of the fitted dose curve at least 0.9, where 1 is the maximum)
In short: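 Cell titer was measured with the CellTiter Aqueous One reagent after 72 h of chemical dosing. Cells were H9-derived embryonic neural crest stem cells seeded on Matrigel, 60,000 per well, and given 16 h at 37C beforehand.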

[10] = system: Thyroperoxidase (TPO), gene 445522; assay: CCTE_Simmons_GUA_TPO: CCTE's Guaiacol Assay for Thyroperoxidase (TPO) Inhibition, Simmons Lab (AID 2283750; active means hit-call score of the fitted dose curve at least 0.9, where 1 is the maximum)
Procedure: CCTE_Simmons_GUA_TPO is a biochemical, single-readout assay that uses microsomes from porcine thyroid gland in a tissue-based cell-free assay. Measurements were taken 0.5 hour after chemical dosing in a 384-well plate.CCTE_Simmons_GUA_TPO is the assay component measured from the CCTE_Simmons_GUA_TPO assay. It is designed to make measurements of enzyme activity, a form of enzyme reporter, as detected with absorbance signals by enzyme activity technology. This is an orthogonal assay to CCTE_Simmons_AUR_TPO run for confirmation.Data from the assay component CCTE_Simmons_GUA_TPO was analyzed at the endpoint, CCTE_Simmons_GUA_TPO, in the positive analysis fitting direction relative to DMSO as the negative control and baseline of activity. Using a type of enzyme reporter, measures of enzyme activity for loss-of-signal activity can be used to understand the binding at the pathway-level as they relate to the gene TPO. To generalize the intended target to other relatable targets, this assay endpoint is annotated to the oxidoreductase intended target family, where the subfamily is peroxidase.
The GUA assay has been described previously for both rat and pig thyroid microsomes (Chang and Doerge, 2000; Paul et al., 2013; Tietge et al., 2013). All reactions were conducted in a final reaction volume of 65 ul. Porcine thyroid microsomes (25 ug) diluted in 45 ul of 200mM potassium phosphate buffer (per well) was dispensed into clear, 384-well plates. Test compounds were administered using the HDRT as described earlier. Guaiacol (10 ul; 35mM final assay concentration) was then added using a BMG Clariostar plate reader equipped with syringe injectors and incubated with test chemical exposure at 37C for 30s. H2O2 (10 ul; 1mM final assay concentration) was then added using syringe injectors to initiate the reaction. The oxidation of guaiacol was monitored during the linear phase (first 80 seconds of the reaction) at 450nm, and the change in absorbance over this period was recorded for data analysis. Three biological replicates of technical singles were run for every chemical concentration tested. A titrated range of MMI served as a positive control for TPO inhibition on each plate ranging from 0.01 to 100 uM final concentration. Test chemicals were administered as a titrated series of 8 concentrations from 5 nM up to 87.5 uM [final] for 30 seconds prior to kinetic endpoint detection at 0.25 second intervals for 80 seconds. Dimethylsulfoxide [DMSO] was used as the vehicle control. Methimazole [MMI] was used as the positive control and was administered as a titrated series of 8 concentrations from 10 nM up to 100 uM [final].

Measured: AC50

CC(C)COC(=O)c1ccccc1C(=O)OCC(C)C
active: [3] 2.53 µM | [4] 76.1 µM | [5] 33 µM | [6] 35.3 µM
inactive: [1] | [2] | [7] | [8]

Cn1cc(-c2ccccc2)c(=O)c(-c2cccc(C(F)(F)F)c2)c1
inactive: [5] | [6] | [7] | [8]
active: [1] 41.1 µM | [3] 57 µM | [4] 0.0803 µM

Nc1ccc(Cl)cc1N
inactive: [1] | [7]
active: [2] 30.8 µM | [3] 15 µM | [8] 44.8 µM

Cc1ccc(N)c(N)c1
inactive: [1] | [7] | [8]
active: [3] 80.4 µM | [4] 18.9 µM | [5] 23.4 µM | [6] 22.7 µM

CCCCCCCCCCCCCN1CC(C)OC(C)C1 (configuration not stated)
active: [3] 90.1 µM | [5] 2.78 µM | [6] 2.62 µM
inactive: [1] | [4] | [7] | [8]

CCCCCOC(=O)c1ccccc1C(=O)OCCCCC
active: [3] 4.55 µM | [5] 19.8 µM | [6] 21.9 µM
inactive: [1] | [4] | [7] | [8]

CN(C)C(=O)Nc1ccc(Cl)cc1
inactive: [1] | [2] | [4] | [5] | [6] | [8]

COC(=O)Nc1nc2ccccc2[nH]1
inactive: [1] | [4] | [8]
active: [3] 2.61 µM | [5] 10 µM | [6] 6.5 µM

CO[C@@H]1[C@H](OC(=O)NC(=O)CCl)CC[C@]2(CO2)[C@H]1[C@@]1(C)O[C@@H]1CC=C(C)C
inactive: [1] | [2] | [3] | [8]
active: [4] 0.0844 µM | [5] 0.039 µM | [6] 0.0656 µM | [9] 1.63 nM and 120 nM

C1=Cc2cccc3cccc1c23
inactive: [1] | [2] | [8]

Cc1ccc([N+](=O)[O-])cc1
inactive: [1] | [2] | [8]

ClC1=C(Cl)C2(Cl)C3C(Cl)C=CC3C1(Cl)C2(Cl)Cl (configuration not stated)
inactive: [1] | [2] | [8]
active: [3] 3.23 µM

[Cl-].[Cl-].[Hg+2]
active: [1] 1.15 µM | [3] 0.0826 µM | [4] 1.34 µM | [5] 0.882 µM | [6] 0.995 µM | [8] 4.32 µM | [10] 389 µM

ClC1=C(Cl)[C@]2(Cl)[C@H]3[C@H]([C@@H]4C=C[C@H]3C4)[C@@]1(Cl)C2(Cl)Cl
inactive: [1] | [4] | [5] | [8]
active: [3] 976 nM and 4.66 µM

Brc1ccc(Oc2ccccc2)cc1
active: [3] 44.7 µM
not listed: [2] | [9] | [10]
inactive: all other assays above

Oc1ccc2ccc3cccc4ccc1c2c34
active: [1] 44.1 µM | [3] 15.2 µM | [8] 47.4 µM | [9] 14.7 µM
inactive: [4] | [5] | [6] | [7]

CCCCOC(=O)c1ccccc1C(=O)OCc1ccccc1
inactive: [1] | [4] | [7] | [8]
active: [3] 1.55 µM | [5] 32.6 µM | [6] 34.6 µM

CCC[CH2][Sn]([Cl])([CH2]CCC)[CH2]CCC
inactive: [1]
active: [3] 0.0309 µM | [4] 0.519 µM | [5] 0.546 µM | [6] 0.497 µM | [8] 0.317 µM

Clc1ccc(C(c2ccc(Cl)cc2)C(Cl)Cl)cc1
active: [3] 20.3 µM
inactive: [1] | [4] | [5] | [6] | [8]
